# Screening data deposited in PubChem by National Center for Advancing Translational Sciences (NCATS).
# Shown is part of a subset that was picked to be rich in hits.
# FBPA Giardia inh: blocks Giardia fructose-bisphosphate aldolase activity. A8B2U2. purified Giardia FBPA. Potency, µM (doses to about 59.6 µM), without a hit: at the highest dose activity, negative = inhibition, most hits filed as inhibitors. actives 0.71% (n = 290,000); further: potency means the concentration at half of the fitted maximal effect; on the % scale 0 is the no-effect control and ±100 the full control effect; nearly all actives have a fitted effect of over 55% in size
# Target sequence (A8B2U2 whole entry, looked up): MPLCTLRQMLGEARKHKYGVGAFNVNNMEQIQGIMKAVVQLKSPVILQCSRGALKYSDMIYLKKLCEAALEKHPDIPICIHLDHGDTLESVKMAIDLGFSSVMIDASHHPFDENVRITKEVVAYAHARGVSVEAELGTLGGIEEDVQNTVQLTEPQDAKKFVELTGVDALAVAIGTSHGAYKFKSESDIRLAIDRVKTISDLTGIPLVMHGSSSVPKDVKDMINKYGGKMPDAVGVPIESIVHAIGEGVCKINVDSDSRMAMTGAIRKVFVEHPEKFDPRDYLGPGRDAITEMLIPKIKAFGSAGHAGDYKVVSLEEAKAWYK
#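 Giardia FBPA (40 nM reagent) was preincubated 10 min at RT with compound (up to 57.5 uM final), then substrate plus GAPDH/TPI/NAD/arsenate coupling system with diaphorase/resazurin was added; resorufin fluorescence (525/598 nm) was read after 20 min.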
# LmPK inhibitor: inhibitors of Leishmania mexicana pyruvate kinase; Potency, µM (series often up to 57.5 µM), for inactives: at the top dose activity change, negative = inhibition, usual class: inhibitors; purified LmPK, Kinase-Glo ATP luminescence, 1 h; AID 1721; Q27686; actives 0.37% (n = 290,000); further: potency means the concentration at half of the fitted maximal effect; on the % scale 0 is the no-effect control and ±100 the full control effect
#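 Pyruvate kinase activity monitored as ATP production (luciferase luminescence). Conditions: 0.1 nM enzyme, 0.5 mM PEP, 0.1 mM ADP, 1 h, RT; normalized against uninhibited and no-enzyme wells.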
# Shiga toxin inh: blocks Shiga toxin action in Vero cells. Vero cells, Shiga toxin protein synthesis inhibition reporter. inhibition, % at 38.7 µM. actives 9.2% (n = 290,000); in the data active means inhibition mostly above about 28%, no sharp cut-off; inactive means mostly below about 43%; further: 0% is about no effect
# RE007 growth inh: less growth of the S. pombe RE007 Vpr strain; actives 0.21% (n = 360,000); AID 651644; S. pombe RE007 Vpr strain, BacTiter-Glo ATP luminescence, 24 h; Potency, µM (titrated, usually from 92.2 µM), without a hit: at the top dose activity change, negative = less growth, actives largely listed as inhibitors; active means well fitted falling curve with a large enough effect; inconclusive means small, poorly fitted or top-dose-only effect; inactive means no such curve, though single readings can be large or run the other way; further: potency means the concentration at half of the fitted maximal effect; on the % scale 0 is the no-effect control and ±100 the full control effect; nearly all actives have a fitted effect of over 50% in size
#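 Fission yeast RE007 carrying one integrated HIV-1 vpr copy, seeded at OD 0.01 in PMG+AL medium with 23 nL pinned compound. Grown 24 h at 30 degrees; viability read by BacTiter-Glo luminescence after 5 min.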
# CHX counter: counter-screen hit for Shiga toxin inhibitors, cycloheximide; AID 2314; max response, %; cell reporter, cycloheximide protein synthesis inhibition counterscreen; actives 12% (n = 300,000); in the data active means max response mostly above about 13%, no sharp cut-off; inactive means mostly below about 14%; further: read at 38.3 µM for the half of the compounds with a filed dose; 0% is about no effect
# TbPYK inhibitor: blocks Trypanosoma brucei pyruvate kinase; Q57TT1; Potency, µM (doses to about 76.8 µM), for inactives: at the top dose activity, negative = inhibition, usual class: inhibitors; actives 0.12% (n = 410,000); TbPYK enzyme, Kinase-Glo Plus ATP luminescence, 45 min; further: potency means the concentration at half of the fitted maximal effect; on the % scale 0 is the no-effect control and ±100 the full control effect; nearly all actives have a fitted effect of over 50% in size
#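 Assay buffer: 50 mM TEA pH 7.2, 100 mM KCl, 10 mM MgCl2, 0.05% BSA, 0.01% Tween-20. Pyruvate kinase from T. brucei plus substrate met compound, then ADP (130 uM final). Luminescence was read post 45 min RT.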
# * marks the source's active call; other numbers are inactive results; u = inconclusive; x = no result shown; + = active, no number; [ ] = remark or other dose. Unless noted, the call rests on the fitted dose curve; in most records, active means well fitted curve in the direction sought with a large enough effect; inconclusive means small, poorly fitted or top-dose-only effect, or another doubt; inactive means no such curve, though single readings can be large; an effect the other way counts as inactive or inconclusive.
SMILES,FBPA Giardia inh,LmPK inhibitor,Shiga toxin inh,RE007 growth inh,CHX counter,TbPYK inhibitor
COc1ccc(CNC(=O)CSc2nc3ccc(OC)cc3[nH]2)cc1,-3%,4%,-2,0%,1,-4%
C(=N\c1nc2ccccc2[nH]1)/c1cccs1,-3%,14µM*,27,-12%,4,-6%
COc1cc(SC)ccc1C(=O)NCCCOC(C)C,3%,-5%,14,-6%,13*,0%
COc1cccc(/C=N/Nc2ccc(C(=O)O)cc2)c1O,-7%,u,-27,u,-12,u
COc1ccc(-c2c(C3C4C=CCCC4(C)C(=O)N3Cc3ccccc3)ccc3ccccc23)cc1 (stereo not drawn),6%,x,+,x,103*,x
CCN1CCN(C(=S)Nc2ccc(Cl)cc2Cl)CC1,5%,-4%,26,-10%,25*,-2%
COc1cc(C(=O)N/N=C/c2sc(=O)n(-c3ccccc3)c2Cl)cc(OC)c1OC,0%,4%,16,1%,19*,6%
CC(C)(C)Nc1ncnc2sc(-c3ccccc3)cc12,-1%,-1%,29,3%,11,3%
CCc1ccc(NC(=O)C(=O)N/N=C(\C)CC(=O)Nc2ccccn2)cc1,-1%,5%,48*,0%,36*,-11%
CC[C@H](C)[C@H](NC(=O)[C@H](Cc1ccc(O)cc1)NC(=O)[C@@H](NC(=O)[C@H](CCCN=C(N)N)NC(=O)[C@@H](N)CC(=O)O)C(C)C)C(=O)N[C@@H](Cc1ccc(N)cc1)C(=O)N1CCC[C@H]1C(=O)N[C@@H](Cc1ccccc1)C(=O)O,2%,x,11,x,2,x
CCC1(c2ccccc2)NC(=S)N(c2ccc(C)cc2)N1 (stereo not drawn),10%,-13%,54,-4%,27*,u
COCCCNC(=O)c1cc2cc(S(=O)(=O)N3CCCCC3)ccc2n1C,x,x,x,x,x,-6%
Cn1cnnc1SCc1ccc(C(=O)N/N=C(\CCC(=O)O)c2ccc(C(C)(C)C)cc2)cc1,-1%,0%,32*,22%,14*,u
O=C(c1ccco1)N1CCCC(c2nc(-c3ccc(S(=O)(=O)NCc4ccccc4)cc3)no2)C1 (stereo not drawn),6%,8%,+,-7%,10,6%
CCOc1ncccc1C(=O)Nc1nnc(C)s1,2%,3%,22,25%,0,3%
CCOC(=O)C1CCN(C(=S)Nc2ccc(CC)cc2)CC1,3%,-4%,54,9%,43*,-2%
Cn1nc(C(=O)OCC(=O)c2ccccc2)c2ccccc2c1=O,x,x,x,-17%,x,-8%
O=C(OCC(=O)c1ccc[nH]1)C1=COCCO1,x,x,x,-4%,x,-3%
O=C(O)c1ccccc1C(=O)NNc1cccc(Cl)n1,-6%,-5%,98*,0%,49*,-1%
CC1CN(C(=O)c2cccc(COc3ccc(Br)cc3)c2)CC(C)O1 (stereo not drawn),2%,1%,13*,-9%,58*,3%
Cc1nn(-c2ccc(N3CCCC3)nn2)c(C)c1CCC(=O)N1CCN(c2ccccc2F)CC1,x,x,x,x,x,-2%
Cc1ccnc(NC(=O)Nc2ccc3c(c2)N(C)C(=O)CS3)c1,2%,0%,156*,-2%,83*,4%
CCCOc1ccc(C2C(C(=O)/C=C/c3ccco3)=C(O)C(=O)N2CCN2CCOCC2)cc1OC (stereo not drawn),7.9µM*,-1%[11.5 µM],-1,8%,-2,-16%
Cc1ccc(-c2nn(-c3ccccc3)cc2NC(=O)CCl)cc1,1%,1%,59,-4%,41*,4%
CCc1nn(CC(=O)NCc2ccccc2Cl)c(=O)c2cc3ccccc3n12,x,x,x,x,x,0%
Cc1ccc(Cl)cc1NC(=O)CN1C(=O)CSc2ccc(S(=O)(=O)N3CCCC3)cc21,x,x,x,x,x,-3%
Cc1cccc(NC(=O)c2oc3ccccc3c2NC(=O)c2cc(=O)c3ccccc3o2)c1,x,x,x,x,x,-3%
Cc1ccc(CNC(=O)C2CCN(c3nc4ccc(C)cc4[nH]3)CC2)cc1,x,x,x,x,x,6%[15.4 µM]
COc1cc(/C=N/NC(=O)c2ccccc2O)ccc1OC(=O)CC1SC(=O)NC1=O (stereo not drawn),15%,-14%,58*,19%,30*,0%
Cc1ccc(CSCC(=O)Nc2ccccc2F)cc1,2%,1%,68*,-19%,25*,-10%
